From PubChem BioAssay AID1053119 (Broad Institute, 2014) come the findings set out here.

Molecules are shown by their SMILES. Measured potencies and affinities stand elsewhere. Records with an inconclusive call do not appear. Unmarked numbers belong to inactive results.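 Rule for the calls: active = signal loss from cell killing with fitted potency at or below twice the top valid dose; inconclusive = flat drop of 30 to 70%, or unreliable curve fit; inactive = opposite direction, flat within 30%, or weaker potency.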

This experiment in a line: A549 cell cytotoxicity, dose response, cytotoxicity control, cherry-picks, 26 µM top dose (AID 1053119).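 Note: 0% = neutral control wells and -100% = 10 µM mitoxantrone wells.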 The settings on record: A549 viability, CellTiter-Glo ATP luminescence, 72 h; series mostly up to 26 µM; activity change, negative = cytotoxicity: at the top concentration. Background: In ATP-based viability assays light output follows the ATP content of the culture.
`O=C(CC1Nc2ccccc2NC1=O)Nc1ccc2c(c1)OCO2` (configuration not stated): the “activity change, negative = cytotoxicity” value was -10.1%. Regarding `CC1(C)Cc2c(C#N)c(SCC(=O)c3ccccc3)nc(N3CCOCC3)c2CS1`, the “activity change, negative = cytotoxicity” value was 5.56%. As to `C[C@@H]1CN([C@@H](C)CO)C(=O)c2cc(NC(=O)C3CCCCC3)ccc2O[C@@H]1CN(C)Cc1ccc(-c2ccccc2)cc1`, the “activity change, negative = cytotoxicity” value was -4.93%. In the case of `CCCc1cc(C(=O)OC)c(NC(=O)CCC(=O)O)s1`, the “activity change, negative = cytotoxicity” value is -7.87%. Regarding `CN(C)C(=O)c1ccc(-c2ccc3c(c2)[C@@H]2[C@@H](CCN2C(=O)c2ccc(F)cc2)[C@@H](CO)N3C)cc1`, the “activity change, negative = cytotoxicity” value is -30.3%.

On to `CC(C)Cc1nnc(NC(=O)CSc2nc(N)cc(=O)[nH]2)s1`, for which the “activity change, negative = cytotoxicity” value was -9.89%. The same measure for `COc1ccc(CCNC(=O)C2CCN(Cc3nc(-c4ccccc4F)oc3C)CC2)cc1OC`: 13.1%; for `Cc1cccc(NC(=O)c2ccc(C3SCC(=O)N3CCc3ccccc3)cc2)c1` (configuration not stated): -0.187%; for `CCCCNC(=O)Nc1nc2ccc(CC)cc2s1`: -1.95%. As for `O=S(=O)(c1ccccc1F)N1CC[C@@H]2[C@@H](CO)Nc3ccc(-c4cccc(F)c4)cc3[C@@H]21`, the “activity change, negative = cytotoxicity” value was -9.85%. In the case of `C[C@@H]1CN([C@@H](C)CO)C(=O)c2cc(-c3ccccc3)cnc2O[C@H]1CN(C)C(=O)c1cccc(F)c1`, the “activity change, negative = cytotoxicity” value is -3.62%. With `O=c1c2cc(N3CCOCC3)ccc2[nH]c(=S)n1Cc1ccc(Cl)cc1` the figure was 0.921%; with `Cc1ccc(S(=O)(=O)N2CC3(C)CN(S(=O)(=O)c4ccc(C)cc4)CC(C)(C2)C3=O)cc1`, -4.34%. With `S=C(NCC1CCCO1)Nc1ccc(Cl)cc1Cl` (configuration not stated), the “activity change, negative = cytotoxicity” value is -10.4%.

For `O=C(Nc1ccccc1F)N1C[C@H]2[C@@H](c3ccccc31)[C@H](CO)N2C(=O)C1CC1`, the “activity change, negative = cytotoxicity” value is 1.68%.

Consider `C[C@H](CO)N1C[C@H](C)[C@H](CN(C)C(=O)Nc2cccc3ccccc23)Oc2c(NC(=O)Nc3ccc(C(F)(F)F)cc3)cccc2C1=O`, for which the “activity change, negative = cytotoxicity” value was 2.92%.

`C[C@H](O)C#Cc1ccc2c(c1)O[C@@H](CN(C)C)[C@H](C)CN([C@H](C)CO)S2(=O)=O`: the “activity change, negative = cytotoxicity” value is 11.8%. For the molecule `COc1cccc(-c2ccc3c(c2)[C@H]2[C@H](CCN2S(=O)(=O)c2cccc(OC)c2)[C@H](CO)N3)c1`, the “activity change, negative = cytotoxicity” value was -8.97%. Regarding `CCc1nc2c(OCCc3cccc(OC)c3)cccn2c1N(C)C(=O)c1ccc(C)cc1`, the “activity change, negative = cytotoxicity” value is -7.35%. As for `CCOC(=O)c1nnn(-c2ccc(OC)cc2)c1N`, the “activity change, negative = cytotoxicity” value was -2.2%.

`Cn1cnc(S(=O)(=O)N2CCN(c3ccccc3)CC2)c1`: the “activity change, negative = cytotoxicity” value was -0.126%. As for `COC(=O)c1c(NC(=O)CN2CCN(c3ccccc3Cl)CC2)sc(C)c1C`, the “activity change, negative = cytotoxicity” value is -11.6%. As for `COc1ccc(C)cc1N(CC(=O)Nc1cccc(N(C)S(C)(=O)=O)c1)S(C)(=O)=O`, the “activity change, negative = cytotoxicity” value was -12.4%. In the case of `Fc1cnc(N2CCN(c3ccccc3)CC2)nc1N1CCN(c2ccccc2)CC1`, the “activity change, negative = cytotoxicity” value is 9.88%. Consider `COC(=O)C[C@H]1CC[C@H]2[C@@H](COc3ccc(NC(=O)Cc4cccs4)cc3C(=O)N2C)O1`, for which the “activity change, negative = cytotoxicity” value is 4.07%. Consider `C[C@@H]1CN([C@@H](C)CO)C(=O)c2cc(-c3ccccc3)cnc2O[C@@H]1CN(C)C(=O)c1cccc(F)c1`, for which the “activity change, negative = cytotoxicity” value was -10.3%. Consider `C[C@H]1CN([C@@H](C)CO)C(=O)c2cc(-c3ccccc3)cnc2O[C@@H]1CN(C)C(=O)c1cccc(F)c1`, for which the “activity change, negative = cytotoxicity” value was -5.97%. With `COc1ccccc1CNc1nc(NCc2cnc(C)cn2)c2sccc2n1` the figure was 0.101%; with `OC(CNC1CCCc2ccccc21)COc1c(Cl)cccc1Cl` (configuration not stated), -13.4%; with `O=S(=O)(c1ccccc1F)N1CC[C@H]2[C@H](CO)Nc3ccc(-c4cccc(F)c4)cc3[C@H]21`, -4.39% [at 23.5 µM]. The same measure for `Cc1cccc(NC(=O)c2ccc(S(=O)(=O)N3CCCCC3)cc2)n1`: -1.35%; for `CC(NC(=O)CSc1ccc(S(=O)(=O)N2CCOCC2)cn1)c1ccc(Cl)cc1Cl` (configuration not stated): 12.1%; for `CC(C)CNC(=O)c1coc(=O)c(Br)c1`: -7.45%. The same measure for `COc1cccc(CNC(=O)CCc2nnc3ccc(NCCCN4CCCC4=O)nn23)c1`: -2.93%; for `O=C(c1cccnc1)N1C[C@H]2[C@@H](c3ccccc31)[C@@H](CO)N2CC1CCCC1`: -16.2%; for `CC(C)(C)[S@@](=O)N1Cc2cc(C(=O)NCc3ccccc3F)nc(-c3cccc(-c4cncnc4)c3)c2[C@H]1CCO`: -12.2%. As to `CCN1CCN(C(c2ccccc2)c2nnnn2Cc2ccccc2)CC1` (configuration not stated), the “activity change, negative = cytotoxicity” value was -9.25%.
